The record followed here is ChEMBL document CHEMBL4513216, “Probing the Open Global Health Chemical Diversity Library for Multistage-Active Starting Points for Next-Generation Antimalarials” (ACS Infect Dis, 2020).

Out of some 69,000 compounds screened, about 8,600 (12%) showed an effect of 50% or more. The entries come from a sample that favours strong results as a whole.

In the assay the test system is Plasmodium berghei. The assay is described as follows: Screen against P. berghei liver stage (PbLuc), transformed with Luciferase, at 10uM. The format is functional, HepG2. Particulars: tested at 10 uM.
For `CCc1ccc(CN2CC[C@H]3C[C@H](c4nnc(C)[nH]4)O[C@@H]3C2)o1`, the INHIBITION is given as -11.5%. As to `CC(Cn1cc(Br)cn1)C(=O)Nc1ccc(Cl)cn1` (configuration not stated), the INHIBITION is given as 56%.

`CN(C)CCN1CCCC12CCN(C(=O)c1cnccn1)CC2`: the INHIBITION came to 24.9%. Under `COCC(=O)N1CCC2(COCc3cnc(N4CCOCC4)nc32)C1` (configuration not stated) stands 84.7%. Consider `CCOc1ccccc1-n1c(CNC)n[nH]c1=O`, for which the INHIBITION worked out at -63.8%. Turning to `Cc1cccc(OCCC(=O)N2CCN(CC(=O)NC3CC3)CC2)c1C`, the INHIBITION is given as 33.8%. As for `O=C(c1ccnnc1)N1C[C@@H]2COC[C@]2(COCC2CC2)C1`, the INHIBITION is listed as 46.2%.

In the case of `CC(C)C(C(=O)N1CCN(Cc2cscn2)CC1)n1cncn1` (configuration not stated), the INHIBITION is -7.71%. Take `COCCOc1ccc(NC(=O)N(C)Cc2ccsc2)cn1`: the INHIBITION amounted to 31.8%. Consider `Cc1ccc(-c2nc(C(=O)N3CCCC(C(N)=O)C3)cs2)c(C)c1` (configuration not stated), for which the INHIBITION was determined as -79.45%. `Cc1nc(C)n(CCC(=O)NCC2CCCOC2)n1` (configuration not stated): the INHIBITION was 26.55%. `COc1ccc(C(C)Nc2ncc(C(N)=O)cc2Cl)cc1F` (configuration not stated): the INHIBITION stood at -138%. To `COc1cccc(OC2CN(C(=O)c3ccnc(OC)c3)C2)c1` belongs 49.9%; to `Cc1ccccc1CNC(=O)CNc1ccc(OC2CCOC2)cc1` (configuration not stated), -6.97%. `CC(NC(=O)NCCn1ccnc1)c1nncn1C` (configuration not stated): the INHIBITION was determined as 39.3%. For the molecule `Cn1cccc1C(=O)N1CCC2(CC1)CN(c1cncnc1)C(=O)CO2`, the INHIBITION is listed as 11.4%. In the case of `CC(CNC(=O)CCCn1cncn1)N1CCc2ccccc2C1` (configuration not stated), the INHIBITION came to 69.7%. Consider `Cc1ccc(S(=O)(=O)N(C)c2ccsc2C(=O)NCC(C)C)cc1`, for which the INHIBITION stood at 28.4%. Take `CCCN1CCCn2c(nc(CNC(=O)c3cnoc3C)cc2=O)C1`: the INHIBITION was found to be 9.63%. For `Cc1cnc(C(=O)N2CCN(Cc3csc(C)n3)CC2)cn1`, the INHIBITION is reported as -26.1%.

On to `CC(O)CN1CCC(=O)N(Cc2ccccc2)Cc2ccccc21` (configuration not stated), for which the INHIBITION is on record as 28.3%. Under `Cc1c[nH]nc1C1CCN(C(=O)Cn2cccn2)C1` (configuration not stated) stands -9.32%. As to `O=C1CC2(CCN(Cc3cccs3)C2)CN1c1cccc(F)c1` (configuration not stated), the INHIBITION is reported as 59.2%. As to `O=C(CC1CC1)N1CCC2(CC(=O)N(c3cccc(F)c3)C2)C1` (configuration not stated), the INHIBITION is recorded as -40.5%. Regarding `O=C1NC2(CCN(C(=O)N3CCOCC3)CC2)CC1c1cccnc1` (configuration not stated), the INHIBITION was found to be 9.34%. For `CCN1CCOC(CNCc2cnc(N(CC)CC)s2)C1` (configuration not stated), the INHIBITION stood at -81.1%. Under `Cc1ccc(OCCCNC(=O)Cc2nc3ncccn3n2)cc1` stands 27.7%; under `Fc1cnc(N2CCCC3(CCN(Cc4ccco4)C3)C2)nc1` (configuration not stated), -3.88%. In the case of `Cn1cc(S(=O)(=O)N(Cc2ccc(F)cc2F)C2CC2)cc1C(N)=O`, the INHIBITION is recorded as 40.9%. Under `COC(=O)CNC(=O)c1nc(-c2ccccc2OC)c2cnccn12` stands 54.9%; under `Cc1cnn(CCC(=O)N2CCN(c3nc(C)cs3)CC2)c1`, 62.8%. To `CN(C)Cc1ccc(CNC(=O)NCC2(C)CCCS2)cc1` (configuration not stated) belongs 49.3%.
